In PubChem BioAssay (NCATS):
Records with an inconclusive call do not appear. Entries that show only a call come without a potency. A number with no mark means an inactive call. Active and inactive are the calls of the source. Calls come from the whole dose curve; as a rule, active = well fitted inhibition curve with a large enough effect; inconclusive = small, poorly fitted or top-dose-only effect; inactive = no such curve, though single readings can be large or run the other way.

Key:
[1] = tested on: Zika virus NS2B-NS3 protease (unlinked complex); assay: Primary screen GU Rhodamine qHTS for Zika virus inhibitors: Unlinked NS2B-NS3 protease assay (AID 1347159); note: nearly all actives have a fitted effect of over 60% in size
Outline: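 Percent inhibition derives from the 15-min fluorescence change (ex 480, em 540 nm), normalized to no-enzyme and no-inhibitor wells. Reactions contained 25 nM NS2B-NS3 complex and 1.5 microM substrate in 10 mM Tris-HCl pH 8.0.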

[2] = tested on: Zika virus NS2B-NS3 protease (linked construct); assay: Primary screen NINDS Rhodamine qHTS for Zika virus inhibitors (AID 1347160); note: nearly all actives have a fitted effect of over 55% in size
Outline: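 In 10 mM Tris-HCl pH 8.0 containing 0.01% Tween 20, linked NS2B-NS3 protease (25 nM final) is exposed to test compounds for 15 min. Cleavage of 1.5 microM Rhodamine110 substrate is tracked by fluorescence over 15 min.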
Potency is the fitted concentration of half-maximal effect.

## CCC[C@@H]1C[C@@H](C(=O)N[C@@H]([C@H]2O[C@H](SC)[C@H](OP(=O)(O)O)[C@@H](O)[C@H]2O)[C@H](C)Cl)N(C)C1
[1]
  Potency: inactive
[2]
  Potency: inactive

## C=C1C(=O)OC2/C=C(\C)CC/C=C(\C(=O)O)CC/C=C(\C)CCC12 (stereo not drawn)
[1]
  Potency: inactive
[2]
  Potency: inactive

## COc1cc(C2c3cc(O)c(OC)cc3CC(CO)C2CO)ccc1O (stereo not drawn)
[1]
  Potency: inactive
[2]
  Potency: inactive

## Oc1ccc([C@H]2COc3cc(O)ccc3C2)cc1
[1]
  Potency: inactive
[2]
  Potency: inactive

## CC12CC34C=CC(=O)C(C)(CCC(=O)O)C3C(CC1C4)O2 (stereo not drawn)
[1]
  Potency: inactive
[2]
  Potency: inactive

## COC(=O)[C@H](CC1C=NC=N1)NCC12CC3CC(CC(C3)C1)C2 (stereo partly drawn)
[1]
  Potency: inactive
[2]
  Potency: inactive

## COC(=O)C1=CO[C@@H](O[C@@H]2O[C@H](CO)[C@@H](O)[C@H](O)[C@H]2O)[C@@H]2[C@@](C)(O)[C@@H](O)C[C@]12O
[1]
  Potency: inactive
[2]
  Potency: inactive

## Cc1c(-c2ccnn2C)cc(C(=O)NCc2ccc(S(C)(=O)=O)cn2)c(=O)n1-c1cccc(C(F)(F)F)c1
[1]
  Potency: inactive
[2]
  Potency: inactive

## CNC(=O)[C@H]1O[C@@H](n2cnc3c(NCc4ccc(N)c(I)c4)ncnc32)[C@H](O)[C@@H]1O
[1]
  activity change, negative = inhibition: 10.8% [at 19.1 µM]
[2]
  outcome: inactive [at 10.7 µM]

## Cc1cc(O)c(C(C)C)cc1O[C@@H]1O[C@H](CO)[C@@H](O)[C@H](O)[C@H]1O
[1]
  Potency: inactive
[2]
  Potency: inactive

## COC1(CC(C)C)NC(=O)C(O)(Cc2ccccc2)NC1=O (stereo not drawn)
[1]
  Potency: inactive
[2]
  Potency: inactive

## CCOC(=O)c1ccc(N(C)c2csc(-c3ccccc3)n2)cc1
[1]
  Potency: inactive
[2]
  Potency: inactive

## COc1ccc(C(=O)O[C@H]2CC(C)=CC[C@@]3(C)[C@@H](OC(C)=O)C[C@@](O)(C(C)C)[C@H]23)cc1
[1]
  Potency: inactive
[2]
  Potency: inactive

## CO[C@@H](Cc1ccc(OCCc2nc(-c3ccccc3)oc2C)c2ccsc12)C(=O)O
[1]
  Potency: 17.8 µM (active)
[2]
  Potency: 12.6 µM (active)

## C[C@@H]1O[C@@H](O[C@@H]2[C@@H](O)[C@@H](O)[C@H](O[C@@H]3[C@@H](O)[C@@H](O[C@]4(CO)O[C@H](CO)[C@@H](O)[C@@H]4OC(=O)/C=C/c4ccc(O)cc4)O[C@H](CO)[C@H]3OC(=O)/C=C/c3ccc(O)cc3)O[C@H]2C)[C@H](O)[C@H](O)[C@H]1O
[1]
  Potency: inactive
[2]
  Potency: inactive

## C[C@H]1CN(C[C@H](Cc2ccccc2)C(=O)NCC(=O)O)CC[C@@]1(C)c1cccc(O)c1
[1]
  Potency: inactive
[2]
  Potency: inactive

## CO[C@H]1C=C2C(CC[C@H](O[C@@H]3O[C@H](CO)[C@@H](O)[C@@H](O)[C@H]3O)C2(C)C)[C@]2(C)CC[C@]3(C)C([C@H](C)C(O)C(C=C(C)C)O[C@@H]4O[C@H](CO)[C@@H](O)[C@@H](O)[C@H]4O)CC[C@@]3(C)C12 (stereo partly drawn)
[1]
  Potency: inactive
[2]
  Potency: inactive

## O=c1c2ccccc2nc2n1CCC2O (stereo not drawn)
[1]
  Potency: inactive
[2]
  Potency: inactive

## CC(C)(O)C1=CCC23COC(C2)C(O)(C(=O)O)CCC13 (stereo not drawn)
[1]
  Potency: inactive
[2]
  Potency: inactive

## CN1CC[C@@H](NC(=O)Nc2ccc(C#N)cc2)C[C@@H]1c1nc2ccccc2[nH]1
[1]
  Potency: inactive
[2]
  Potency: inactive

## Cn1c(=O)cc(N2CCCC(N)C2)n(Cc2ccccc2C#N)c1=O (stereo not drawn)
[1]
  Potency: inactive
[2]
  Potency: inactive

## C=CC(C)(O)CC/C=C(/C)C(=O)OC1C(OC2OCC(OC3OC(CO)C(O)C(O)C3O)C(OC3OCC(O)C(OC4OC(C)C(O)C(O)C4O)C3O)C2O)COC(OC(=O)C23CCC(C)(C)CC2C2=CCC4C5(C)CCC(OC6OC(CO)C(OC7OC(CO)C(O)C(OC8OCC(O)C(O)C8O)C7O)C(O)C6O)C(C)(C)C5CCC4(C)C2(C)CC3O)C1O (stereo not drawn)
[1]
  activity change, negative = inhibition: 23.5% [at 19.1 µM]
[2]
  activity change, negative = inhibition: 4.71% [at 10.7 µM]

## CC1NC(=O)C(Cc2c[nH]c3ccccc23)NC1=O (stereo not drawn)
[1]
  Potency: inactive
[2]
  Potency: inactive

## C[C@@H]1C[C@H](O)/C=C/[C@H](O)[C@@H](O)CC(=O)O1
[1]
  Potency: inactive
[2]
  Potency: inactive

## COc1cc(C2OCC3C(c4ccc(OC5OC(CO)C(O)C(O)C5O)c(OC)c4)OCC23)ccc1O (stereo not drawn)
[1]
  Potency: inactive
[2]
  Potency: inactive

## C=C1C[C@]23C[C@H]1CC[C@H]2[C@@]12C=C[C@H](O)[C@@](C)(C(=O)O1)[C@H]2[C@@H]3C(=O)O
[1]
  Potency: inactive
[2]
  Potency: inactive

## COc1cc2c(cc1O)C1(OC)Cc3ccc4c(c3C1N(C)CC2)OCO4 (stereo not drawn)
[1]
  Potency: inactive
[2]
  Potency: inactive

## CCC(=O)NS(=O)(=O)c1ccc(-c2c(-c3ccccc3)noc2C)cc1
[1]
  Potency: inactive
[2]
  Potency: inactive

## CC1(C)CC[C@]2(C(=O)O)CC[C@]3(C)C(=CCC4[C@@]5(C)C[C@H](O)[C@H](O[C@@H]6OC[C@H](O)[C@H](O)[C@H]6O)[C@@](C)(CO)C5CC[C@]43C)[C@@H]2C1 (stereo partly drawn)
[1]
  Potency: inactive
[2]
  Potency: inactive
